# Only some compounds are listed: those with a hit (about 21% of all), similar ones and a draw of the others.
# Cycloheximide cs – affects cycloheximide protein synthesis inhibition readout, counter-screen. cell reporter, cycloheximide protein synthesis inhibition counterscreen. max response, %. 12% of 300,000 active. AID 2314; in the data active = max response mostly above about 13%, no sharp cut-off; inactive = mostly below about 14%; note: read at 38.3 µM for the half of the compounds with a filed dose; 0% is about no effect
# HCV inh – HCV inhibition; Huh7.5.1 HCVcc-Cre infection, luciferase reporter, 44 h; 3.4% of 340,000 active; Potency, µM (highest dose often 41.8 µM), for the others: at the highest dose activity change, negative = inhibition, usual class: inhibitors; note: potency is the fitted concentration of half-maximal effect; % is set by controls: 0 for no effect and ±100 for the full control effect
#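 Whole-lifecycle infectious HCVcc-Cre system; cells 1,000/well, compound then virus (~0.5 moi) added 4 h after plating, 44 h culture. Luciferase read 15 sec following 15 min substrate incubation, room temp.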
# Pf growth 96h – P. falciparum growth inhibition at 96 hour, primary screen for plastid delayed-death inhibitors. P. falciparum luciferase reporter growth, 96 h. Potency, µM (series often up to 28.7 µM), for inactives: at the highest dose activity change, negative = inhibition, hits mostly inhibitors. 6.9% of 320,000 active; note: potency is the fitted concentration of half-maximal effect; % is set by controls: 0 for no effect and ±100 for the full control effect
#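 Erythrocytes infected with luciferase-expressing P. falciparum were dispensed at 2% hematocrit and 0.05% parasitemia (final), then incubated with compounds 96 hours at 37 C in 5% CO2. Luminescence after detection reagent addition reported growth.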
# Pf growth 48h – inhibits P. falciparum growth in the first generation, 48 h; P. falciparum luciferase growth in erythrocytes, 48 h; Potency, µM (top dose mostly 28.7 µM), for the others: at the highest dose activity change, negative = inhibition, hits mostly inhibitors; 5.9% of 310,000 active; AID 504832; note: potency is the fitted concentration of half-maximal effect; % is set by controls: 0 for no effect and ±100 for the full control effect
#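 Parasite viability was followed by luminescence of a genomically integrated firefly luciferase. Cultures held 0.1% parasitemia at 2% hematocrit (final), incubated under 5% CO2 at 37 C.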
# AMA1 RON2 block – inhibitors of Plasmodium falciparum AMA1-RON2 interaction | AlphaScreen AMA1-biotinylated RON2 peptide binding | Potency, µM (titrated, usually from 58.2 µM), inactives show at the highest dose activity change, negative = inhibition, most hits filed as inhibitors | 0.2% of 360,000 active;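 note: potency is the fitted concentration of half-maximal effect; 0% = vehicle wells and -100% = peptide control; nearly all actives have a fitted effect of over 45% in size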
#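 AMA1 (3D7) with his tag at 25 nM final met compounds first, then biotinylated RON2 peptide at 25 nM; detection used donor plus acceptor beads, 10 µg/mL apiece, read by AlphaScreen after 30 min at room temperature.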
# Shiga inhibitor – inhibitors of Shiga toxin in Vero cells; Vero cells, Shiga toxin protein synthesis inhibition reporter; inhibition, % at 38.7 µM; 9.2% of 290,000 active; in the data active = inhibition mostly above about 28%, no sharp cut-off; inactive = mostly below about 43%; note: 0% is about no effect
# * = called active by the depositor; u = inconclusive; x = not tested or not shown. Unless noted, calls come from the whole dose curve; as a rule, active = well fitted curve in the direction sought with a large enough effect; inconclusive = small, poorly fitted or top-dose-only effect, or another doubt; inactive = no such curve, though single readings can be large; an effect the other way counts as inactive or inconclusive.
SMILES,Cycloheximide cs,HCV inh,Pf growth 96h,Pf growth 48h,AMA1 RON2 block,Shiga inhibitor
Sc1oc(-c2ccccc2)cc1C=Nc1ccccc1,30*,-9%,u,x,-16%,86
CCN(CC)CCCN(Cc1cc2cc3c(cc2[nH]c1=O)OCO3)C(=S)NCCCOC,-2,-6%,u,38%,0%,-10
COc1ccc(C(=O)COC(=O)c2sc(C)nc2C)cc1F,x,u,x,x,-24%,x
O=C1C(C=Nc2ccccc2)=C(O)c2ccccc21,29*,10%,x,36%,-8%,173*
O=C(NC(=S)Nc1ccc2c(c1)OCO2)c1ccccc1,47*,1%,40%,75%,49%,102*
COc1ccc(/C(N)=N/OC(=O)CSc2ccc(C)cc2)cc1OC,1,u,u,x,5%,-16
CCOc1ccc(-c2cncc3nccn23)cc1,x,x,x,x,-9%,x
Clc1ccccc1Cn1nnc(-c2ccccc2)n1,53*,-2%,27%,u,14%,105*
CCN(CC(=O)Nc1c(F)cccc1F)C(=O)c1ccc(N2C(=O)c3ccccc3C2=O)cc1,x,1%,3%,15%,5%,x
CC(C)C(=O)Nc1ccc(NC(=O)c2cccs2)cn1,50*,2%,0%,127%,-5%,114*
Nc1ccc(Cc2nc3c(ccc4ccccc43)[nH]2)cc1,46*,u,105%,66%,-4%,97*
O=C(NCCNC(=O)c1ccc(-c2cc(Cl)ccc2Cl)o1)c1cnccn1,x,x,x,x,7%,x
CCc1ccc(NC(=O)C(C)Sc2nnc(CN3CCCC3)o2)cc1 (centres undefined),x,6%,-1%,1%,50%,x
Cc1cccc(CSc2nnc(-c3ccco3)n2C)c1,22*,5%,x,-24%,-12%,42
O=C(c1nc2ccccn2c1CNCCCn1cccn1)N1CCCC1,-4,1%,13µM*,-4%,12%,-3
C=CCn1c(=S)[nH]c2ccccc2c1=O,-1,-4%,u,-9%,33%,-4
CCOC(=O)C1C(C(=O)OC)=C(CC(C)C)c2ccccc2N1S(=O)(=O)C(F)(F)F (centres undefined),7,x,x,x,x,-3
Clc1ccc(OCCCn2ccnc2)c(Br)c1,10,u,-33%,u,-16%,8
COc1cc(C(=O)Oc2cccc(C=O)c2)cc(OC)c1OC,-1,-7%,u,x,7%,3
COc1ccccc1/C=C1\SC(=S)N(CCC(=O)Nc2cccc(O)c2)C1=O,17*,-19%,260%,u,2%,27*
CCOC(=O)c1sc(NC(=O)CN(CC(C)C)CC(C)C)c(C(=O)OCC)c1C,-3,-5%,x,2.3µM*,4%,-24
CCCn1c2c(c(=N)c3c1CCC3)CCC2,0,u,u,0.37µM*,22%,4
O=C(CN1C(=O)S/C(=C\c2ccccc2Cl)C1=O)NCCCn1ccnc1,1,1%,25%,37%,5%,-3
COc1ccc2c(c1)oc(=O)c1c3ccccc3[nH]c21,62*,3.5µM*,u,u,-5%,57*
O=[N+]([O-])O[C@H]1CO[C@H]2[C@@H]1OC[C@H]2O,-4,x,1%,-2%,x,1
SMILES,Cycloheximide cs,HCV inh,Pf growth 96h,Pf growth 48h,AMA1 RON2 block,Shiga inhibitor
CC(=O)NC12CC3CC(C1)CC(C(=O)OCC(=O)Nc1ncc(Cl)cc1Cl)(C3)C2,-1,-2%,12µM*,u,-18%,0
CC(OC(=O)CCCN=C1NS(=O)(=O)c2ccccc21)C(=O)Nc1ccc(F)c(F)c1F (centres undefined),x,4%,61%,3%,-6%,x
Cn1c(=O)n(Cc2ccccc2F)c(=O)c2c1nc1n2CCN1Cc1ccco1,4,-5%,8.3µM*,u,-23%,-13
CC(C)C(NC(=O)c1ccco1)C(=O)OCC(=O)N1CC(=O)Nc2ccccc21 (centres undefined),x,-4%,-2%,34%,14%,x
COC(=O)c1cc(Br)c(=O)n(Cc2ccc3c(c2)OCO3)c1,12,5%,9.3µM*,u,4%,-14
CC(=O)Nc1cccc(C(=O)NC2CCCc3c2cnn3-c2cc(C)cc(C)c2)c1 (centres undefined),25*,-7%,u,-8%,-9%,24
Cc1nc2sccn2c(=O)c1S(=O)(=O)NCC1CCN(Cc2ccccc2Cl)CC1,-2,6%,u,-12%,0%,-8
CC(=O)Nc1c2c(nn1-c1ccccc1)CSC2,1,5%,31%,27%,-5%,-4
O=C(CC(=O)c1ccccc1)Nc1ccc2c(c1)OCCO2,43*,-13%,86%,50%,-16%,74*
O=C(NC(=S)Nc1ccc2c(c1)OCCO2)c1cccc(Br)c1,74*,-4%,25%,258%,37%,74*
CN(CC(=O)Nc1cccc(F)c1)C(=O)CCNC(=O)c1ccc(Br)cc1,22*,-2%,-8%,12%,-7%,36
O=C(CSc1ccccc1)Nc1ccc2c(c1)OCCO2,40*,18%,8.3µM*,298%,-2%,75*
Cc1ccc(NC(=O)c2ccc3nsnc3c2)c(C)c1,30*,-3%,u,83%,2%,35*
CN(C)CCN(C(=O)c1ccc(S(=O)(=O)N(C)c2ccccc2)cc1)c1nc2cc3c(cc2s1)OCO3,18*,-3%,37%,30%,0%,28
O=S1(=O)CC(N2CCN(CCO)CC2)CN1Cc1cn(Cc2cccc(C(F)(F)F)c2)nn1 (centres undefined),x,x,x,x,6%,x
Cc1cc(C(=O)N2CCc3ccccc3C2)n[nH]1,24*,6%,-15%,55%,9%,53*
CCCN1CCN(CCCNC(=O)c2ccc3c(=O)n(CCc4ccccc4)c(=O)[nH]c3c2)CC1,-3,u,u,u,-11%,17

# Screening results: PubChem BioAssay, National Center for Advancing Translational Sciences (NCATS)
